# Source: PubChem
# Only some compounds are listed: those with a hit (about 1.1% of all), similar ones and a draw of the others.
# IP6K1 inh = IP6K1 kinase inhibition. AID 1645851. IP6K1 kinase, ADP-Glo luminescence, 2 h; hits give low values. activity change, % (series mostly up to about 58 µM). Q92551. 140,000 compounds, 0.81% hits; in the data active means activity change below about -25%
#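 ADP-Glo luminescence measures ADP made by human IP6K1 during a 2 h RT reaction with ATP/IP6 (mix at 1.3 mM/130 uM); top library doses 57.5 and 19.1 uM final.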
# GPT2 inhibitor = GPT2 alanine aminotransferase inhibition. Q8TD30. Recombinant GPT2, coupled pyruvate oxidase/HRP Amplex Red fluorescence. Potency, µM (series often up to 57.7 µM), without a hit: at the top dose activity change, negative = inhibition, usual class: inhibitors. 100,000 compounds, 0.25% hits. AID 1671188; further: potency means the concentration at half of the fitted maximal effect; nearly all actives have a fitted effect of over 60% in size
# Target sequence (Q8TD30 whole entry, looked up): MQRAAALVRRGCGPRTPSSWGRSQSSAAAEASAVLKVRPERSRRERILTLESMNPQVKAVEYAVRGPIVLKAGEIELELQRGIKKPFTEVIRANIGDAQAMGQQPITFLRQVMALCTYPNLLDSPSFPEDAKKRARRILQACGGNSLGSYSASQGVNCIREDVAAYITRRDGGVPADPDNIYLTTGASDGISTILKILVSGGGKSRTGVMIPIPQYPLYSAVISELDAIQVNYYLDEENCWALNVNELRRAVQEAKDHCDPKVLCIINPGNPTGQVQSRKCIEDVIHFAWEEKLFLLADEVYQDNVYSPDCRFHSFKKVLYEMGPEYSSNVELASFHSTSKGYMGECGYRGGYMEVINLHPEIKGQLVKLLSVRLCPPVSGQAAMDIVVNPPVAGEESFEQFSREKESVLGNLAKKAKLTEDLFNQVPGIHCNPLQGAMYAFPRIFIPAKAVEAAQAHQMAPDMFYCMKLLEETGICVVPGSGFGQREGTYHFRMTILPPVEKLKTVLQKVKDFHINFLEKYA
#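 Inhibition is scored from Amplex Red fluorescence generated when pyruvate oxidase and HRP act on pyruvate released by GPT2. Reactions contain 10ng/uL enzyme, 250uM a-KG and 2mM L-alanine and run 30 min at room temperature.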
# SNCA expr inhib = reduces expression of the alpha-synuclein gene. HEK-293 SNCA-luciferase knock-in, luminescence, 24 h. Potency, µM (series often up to 57.2 µM), for the others: at the top dose activity change, negative = inhibition, usual class: inhibitors. 140,000 compounds, 0.17% hits. AID 1671194;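 further: potency means the concentration at half of the fitted maximal effect; plate controls were DMSO cells for no effect and cell-free wells for full effect; nearly all actives have a fitted effect of over 45% in size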
# SNCA viab count = counter-screen for SNCA expression inhibitors: cell viability. HEK-293-SNCA-luc viability, GF-AFC fluorescence, 24 h. Potency, µM (highest dose often 57.1 µM), without a hit: at the top dose activity change, negative = cytotoxicity, actives largely listed as cytotoxic. 150,000 compounds, 0.12% hits;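 further: potency means the concentration at half of the fitted maximal effect; 0% = DMSO-treated cells and -100% = medium-only wells without cells; nearly all actives have a fitted effect of over 30% in size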
#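 Cytotoxicity counterscreen: after 24 h compound treatment of genome-edited SNCA-luciferase HEK-293 cells, live-cell protease substrate GF-AFC read by fluorescence after 30 min; activity scaled between DMSO (0%) and medium-only (-100%), curves Hill-fitted.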
# IP6K1 inh cnf = human IP6K1 inhibition, confirmatory; shares compounds with IP6K1 inh; recombinant IP6K1 kinase, ADP-Glo luminescence, 2 h; Potency, µM (doses to about 49 µM), for inactives: at the highest dose activity change, negative = inhibition, hits mostly inhibitors; 1,200 compounds, 13% hits; AID 1645852; further: potency means the concentration at half of the fitted maximal effect; nearly all actives have a fitted effect of over 65% in size
# Numbers without * were called inactive; i = inactive; ? = inconclusive; · = no result shown; [ ] = remark or other dose. Unless noted, the call rests on the fitted dose curve; in most records, active means well fitted curve in the direction sought with a large enough effect; inconclusive means small, poorly fitted or top-dose-only effect, or another doubt; inactive means no such curve, though single readings can be large; an effect the other way counts as inactive or inconclusive. Unless noted, on the % scale 0 is the no-effect control and ±100 the full control effect.
SMILES,IP6K1 inh,GPT2 inhibitor,SNCA expr inhib,SNCA viab count,IP6K1 inh cnf
CN1CCC(Nc2nc(Nc3ccc(Oc4ccccc4)cc3)c3c(=O)[nH]cc(Br)c3n2)CC1,-41.2*,i,·,?,?
COc1ccc(CNC(=O)CN(c2ccc(OC)cc2)S(=O)(=O)c2c(C)[nH]c(=O)[nH]c2=O)cc1,-12.2,·,85.4%,12.6%,·
CC(=O)c1cccc(NC(=O)Nc2nnc(N3CCCC3)s2)c1,-38.1*,·,-25.6%,-4.1%,-18.6%
CCOc1ccc(Cn2c(CNS(=O)(=O)c3ccc(Cl)s3)nc3cccnc32)cc1,-28.1*,·,?,0.6%,?
O=c1nc(-c2ccccn2)sc2ccccc12,-53.7*,-0.3%,·,-13.3%,-18.3%
NC(=O)[C@@H]1C[C@H](Oc2ccccc2)CN1C(=O)Cc1ccccc1,2.2,i,-8.9%,10.6%,·
COCCNc1nc(NCc2cccc(Cl)c2)c2cnn(C)c2n1,-39.1*,·,-24.0%,-19.3%,-6.7%
COc1cccc(N2CCN(C(=O)CCC[C@H]3NC[C@@H]4C[C@H]3CN(Cc3ccccc3)C4)CC2)c1,-26.0*,?,-8.6%,2.6%,0.9%
C=CCOCC(O)CN1CCC(=O)N(Cc2ccccc2)Cc2cc(OC)ccc21 (stereo unspecified),-4.2,·,·,·,·
CC(=O)Nc1ccc(C2(C(=O)NCc3ccc(F)cc3F)CCCCC2)cc1,8.3,i,-6.1%,0.9%,·
Cc1ccc(CN(Cc2ccco2)C(=O)c2oc3ccc(C)cc3c2C)cc1,-11.8,·,20.0%,20.7%,·
O=C(C1CCCN(C2CCN(c3ncnc4sccc34)CC2)C1)N1CCCC1 (stereo unspecified),-28.2*,-16.4%[11.5 µM],?,-2.7%,-12.7%
Cc1cc(C)cc(N(CC(=O)Nc2ccc(C)cc2Cl)S(=O)(=O)c2c(C)[nH]c(=O)[nH]c2=O)c1,-27.4*,·,-35.3%,-4.5%,24.8%
N#C/C(=C\c1cc(Br)c(O)c(Br)c1)c1nc2ccccc2c(=O)[nH]1,-28.9*,·,-26.9%,-3.5%,1.84µM*
Cc1ccccc1-c1cc(C(=O)NCc2cnn(C)c2)c2c(c1)N(C)CCO2,-25.1*,i,?,-13.7%[87.6 µM],?
CCN1CC(c2ccccc2)CC2(CCN(C(=O)COC)CC2)C1 (stereo unspecified),-27.5*,i,4.7%,-8.5%,-12.2%
COc1cccc(-c2ncc3c(n2)OCCN(c2cccc(C(F)(F)F)c2)C3=O)c1,-11.6,-10.7%[88.5 µM],-15.8%[87.6 µM],-17.6%[87.6 µM],·
O=C(NCC1CC1)c1ccc2oc(-c3cccnc3)nc2c1,-7.5,?,74.3%[87.6 µM],3.9%[87.6 µM],·
Cc1ccc(-c2cn3cc(C(=O)NCc4ccccn4)nc3s2)cc1,3.9,-8.2%,60.9%,1.3%,·
CN1C(=O)N[C@@H](Cc2c[nH]c3c(Cl)cccc23)C1=O,-3.5,i,·,-30.4%,·
CCOc1ccc2c(n1)CCN(C(=O)Cc1cccc(OC)c1)C2,-26.2*,-3.0%,48.1%,2.7%[12.5 µM],-22.6%
Cc1cc(O)c2ccccc2c1O,-27.9*,?,-5.8%[25.6 µM],-8.5%[23.9 µM],?
Oc1cccc(-c2nc(N3CCOCC3)c3oc4ncccc4c3n2)c1,·,i,?,-8.9%[87.6 µM],?
Cc1nc2cc(S(=O)(=O)N3CCOCC3)ccc2n1CCNC(=O)C1(C)CC1,10.3,i[11.5 µM],-4.7%,3.5%,·
Cc1cccc(NC(=O)CSc2cn(CC(=O)N3CCCCCC3)c3ccccc23)c1,-41.4*,·,?,-21.2%,-4.1%
COc1ccc(C2=NS(=O)(=O)N(C)C(C(=O)NCc3ccccc3)=C2)cc1OC,-25.9*,·,38.4%,4.4%,-11.6%
O=S(=O)(c1ccc(-c2cnc(C3CC3)o2)cc1)N1CCN(c2cccc(Cl)c2)CC1,-6.3,·,-4.7%,11.5%,·
Fc1ccc(CNc2nc(-c3ccccc3C(F)(F)F)nc3ccccc23)cc1,·,·,·,·,-1.9%
CN1CC[C@@H](c2c(O)cc(O)c3c(=O)cc(-c4ccccc4Cl)oc23)[C@@H](O)C1,·,1.9%,0.215µM*,?,?
